TIM10 inh – growth inhibitors of isogenic TIM10 control yeast, primary screen, counter-screen for tim10-1 yeast inhibitor project, luminescence, uHTS. S. cerevisiae TIM10 strain growth, BacTiter-Glo luminescence, 24 h. inhibition, % at 10 µM. actives 1.4% (n = 330,000);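 active = inhibition of 40% or more at the single tested concentration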;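 also: wild-type TIM10 isogenic control strain grown at permissive 25 °C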
tim10-1 inh – growth inhibitors of tim10-1 mutant yeast, primary screen, luminescence, uHTS; S. cerevisiae tim10-1 ts strain growth, BacTiter-Glo, 24 h; inhibition, % at 20 µM; actives 2.2% (n = 330,000);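 active = inhibition of at least 40%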;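 also: mutant grown at 25 °C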
NALP3 yeast inh – NALP3 inflammasome inhibitors in reconstituted yeast, primary screen, luminescence, uHTS. Yeast reconstituted NLRP3/ASC/caspase-1, beta-gal luminescence, 24 h. inhibition, % at 10 µM. actives 0.39% (n = 330,000);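 active = inhibition of 50% or more; inactive = inhibition below 50%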
tim23-1 inh – growth inhibitors of tim23-1 mutant yeast, primary screen, luminescence, uHTS. S. cerevisiae tim23-1 growth, BacTiter-Glo luminescence, 24 h. inhibition, % at 20 µM. actives 1.3% (n = 330,000). AID 463212, 2010;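 active = growth inhibition of the mutant yeast at or above 50%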;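 also: temperature-sensitive mutant grown at 25 °C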
Yeast superoxide – reduction of superoxide in aged yeast, primary screen, HTS; superoxide response (% of plate mean), % at 10 µM; actives 0.18% (n = 330,000); S. cerevisiae aged cells, superoxide DHE fluorescence; hits give low values; AID 2690, 2010;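 active = superoxide response under a set limit, about three screen SD below normal, cut at about 65% in these data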;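 also: yeast aged for seven days with compound at 30 °C before DHE staining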
TIM10 conf – growth inhibitors of wild-type TIM10 yeast, confirmation, counter-screen for tim10-1 synthetic lethality project, single concentration, luminescence, S. cerevisiae; shares compounds with TIM10 inh; S. cerevisiae tim10 strain growth, BacTiter-Glo luminescence, 24 h; inhibition, % at 10 µM; actives 63% (n = 4,600); AID 463215, 2010;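 active = inhibition of yeast growth at or above a set limit in either of two replicates at 10 µM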; also: this counterscreen used the strain with wild-type TIM10
Hits are given with their value; – = inactive; · = not tested or not shown. Shown are actives, neighbours in structure and some others; about 3.8% of the full set was active somewhere.

SMILES | TIM10 inh | tim10-1 inh | NALP3 yeast inh | tim23-1 inh | Yeast superoxide | TIM10 conf
CC(C)Cn1cc(C(=O)N2CCN(c3ccccn3)CC2)c2c3ccccc3n(C)c2c1=O | 44 | – | – | – | – | –
Cc1ccc(/C=N/n2cc(-c3ccccc3)[nH]c2=S)s1 | 41.4 | – | – | – | – | 42.2
COc1ccc(C(=O)N2CCCC(c3ccccc3)=N2)cc1 | 44.5 | – | – | – | – | –
CC1CCCC(NC(=O)COC(=O)c2ccc([N+](=O)[O-])s2)C1C (stereo unspecified) | 62 | – | – | – | – | 61
CN(C(=O)C1CCCCN1S(=O)(=O)c1ccccc1)c1ccccc1 (stereo unspecified) | – | – | – | – | – | ·
Cc1c(O)ccc2c3c(c(=O)oc12)CCCC3 | 41 | – | – | – | – | 31
Cc1cc(C(=O)CCl)c(C)n1Cc1ccco1 | 46.1 | – | – | – | – | 33.9
CCN(C(=O)c1cc2cc3ccc(C)cc3nc2o1)c1ccc(OC)cc1 | 44.4 | – | – | – | – | –
O=C1NC(=S)S/C1=C\c1coc2ccccc2c1=O | 44 | – | – | – | – | –
C#CCOCCOCCOCCNc1nc(N2CCN(C(=O)CCCCCCCCCCNC(=O)[C@H]([C@@H](C)CC)n3cc(CCCCCN)nn3)CC2)nc(N2CCN(C(=O)CCCCCCCCCCNC(=O)[C@H]([C@@H](C)CC)n3cc(CCCCN=C(N)N)nn3)CC2)n1 | – | – | – | – | – | ·
CC(C)CC(=O)NC(=S)Nc1ccc(NC(=O)c2cccs2)cc1 | 51.4 | – | – | – | – | –
Cc1ccc(-n2c(C)cc3c2CC(C)(C)CC3=O)cc1C | – | – | – | – | – | ·
COc1ccc(C(=O)NC(Cc2c[nH]c3ccccc23)C(=O)O)cc1 (stereo unspecified) | – | – | – | – | – | ·
CC12CCC(c3nnc(SCC(=O)Nc4cccc5ccccc45)nc31)C2(C)C (stereo unspecified) | 46.1 | – | – | – | – | –
Cc1nc(N)sc1-c1csc(N(C)c2ccc(O)cc2)n1 | – | – | – | – | – | ·
Cc1ccc2cc3cc(C(=O)N4CCCCC4C)oc3nc2c1 (stereo unspecified) | 50.4 | – | – | – | – | –
Fc1ccccc1NC(=S)NN(Cc1ccccc1)c1ccccc1 | 44 | – | – | – | – | 38
Clc1ccc(-c2noc(CSc3nnc(Cc4cccs4)n3-c3ccccc3)n2)cc1 | 97.2 | – | – | – | – | –
c1ccc(CN2CCN(CCOCCOc3ccc4c(c3)CCC4)CC2)cc1 | – | – | – | – | – | ·
CC1=CCC(C(=O)O)C(C(=O)Nc2ccc(-c3nc4ccc(C)cc4s3)cc2)C1 (stereo unspecified) | – | – | – | – | – | ·
Cc1cccc(N2CCN(C(c3ccccc3)c3nnnn3C(C)(C)C)CC2)c1C (stereo unspecified) | 41 | – | – | – | – | –
S=C(NC1CC2CCC1C2)N1CCN(c2cccc(Cl)c2)CC1 (stereo unspecified) | – | – | – | – | – | ·
Cc1cccc(N2CCN(C(c3cccs3)c3nnnn3C(C)(C)C)CC2)c1C (stereo unspecified) | – | – | – | – | – | ·
CCN(CC)S(=O)(=O)c1cc(C(=O)O)c(Cl)cc1Cl | – | – | – | – | – | ·
COc1ccc(CNC(=S)N/N=C/c2ccncc2)cc1 | – | – | – | – | – | ·
SMILES | TIM10 inh | tim10-1 inh | NALP3 yeast inh | tim23-1 inh | Yeast superoxide | TIM10 conf
COc1ccc(C(=O)CSc2cc(C)[nH]c(=O)n2)cc1 | – | – | – | – | – | ·
C=CCn1c(-c2cc(-c3ccccc3)sc2N)n[nH]c1=S | 48.4 | – | – | – | – | –
CCCc1nc(NCCCOCC)c2nnn(Cc3ccccc3)c2n1 | – | – | – | – | – | ·
CN(CC(=O)Nc1ccc(C#N)cc1)Cc1ccc(Cl)cc1 | – | – | – | – | – | ·
O=C(COc1ccc(Cl)cc1Cl)NNC(=S)Nc1ccc(F)cc1 | 45.1 | – | – | – | – | 37.7
CCSc1nc(-c2ccc(OC)cc2)cc(-c2ccccc2)c1C#N | – | – | – | – | – | ·
CC(=O)[C@H]1[C@@H]2C(=O)N(c3cccc(Cl)c3)C(=O)[C@@H]2[C@H]2c3ccccc3C=CN21 | – | – | – | – | – | ·

Bioassay records deposited in PubChem BioAssay by several laboratories.
